Measurements reported in PubChem BioAssay (NCI).
Compounds without any hit were thinned out: in the full panel of roughly 83,000, 20% have a hit.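 Plates (96-well) were seeded with cells, treated with compound at one concentration, and incubated for 48 hours before percent growth was determined.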 Unmarked numbers belong to inactive results. Activity calls are given as the source filed them. The calls were made as follows: active = growth percent below 10; inactive = the rest.

These compounds were tested on PC-3 prostate (assay: NCI-60 one-dose screen, 48 h (100 = growth as untreated, 0 = no growth, -100 = all killed)). Settings: 10 µM.
`O=C(c1ccc(Cl)cc1)C1[C@H](c2ccccc2Br)[C@@H](c2ccccc2)NC12C(=O)Nc1ccccc12` (stereo not given in full) was tested, and the growth was 17.3%.
`O=C(Nc1cc(Cl)cc(Cl)c1)Nc1cc(Cl)cc(Cl)c1` was tested, and the growth was 0.387% (active).
In the case of `CC(C)C1=C[C@@]23CC[C@@H]4[C@](C)(CCC[C@]4(C)C(=O)NCc4ccccc4)[C@H]2C[C@@H]1[C@H]1C(=O)CCC(=O)[C@H]13`, the growth is reported as 36.9%.
Compound `COc1ccc(Nc2nc(N)n(Cc3cccc(Br)c3)n2)cc1` has a growth of 13.1%.
Compound `O=S(=O)(Nc1ncccn1)c1ccc(-n2c(-c3ccc(Br)cc3)nc(-c3ccccc3)c2-c2ccccc2)cc1` has a growth of 22.3%.
`Clc1cccc(N/N=C/c2c[nH]c3ccccc23)n1` gave a growth of 25.2%.
`COc1ccc2c(c1)N=C(C(=O)O)/C2=C/c1sc(Nc2ccc(O)cc2)nc1O` showed a growth of 76%.
In the case of `CCCCCc1ccc(S(=O)(=O)N(C(C)=O)c2cc(-c3csc(N(C)C(C)=O)n3)ccc2N2CCN(C)CC2)cc1`, the growth is reported as 26.5%.

The compounds below were run on SK-MEL-5 melanoma in the same assay as above. Settings: 10 µM.
Work on `Cc1ccc(/C=C/C(=O)c2ccc(NC(=O)CSc3nnc(-c4c[nH]c5ccccc45)n3-c3ccccc3)cc2)cc1` yielded a growth of 94%.
`O=C(Nc1nc2ccc([N+](=O)[O-])cc2s1)Nc1cc(Cl)ccc1I` was tested, and the growth was -94.3% (active).
Work on `Cc1ccc(C(=O)CSc2nnc(-c3c[nH]c4ccccc34)n2-c2ccccc2)cc1` yielded a growth of 32.9%.
`COc1ccc2[nH]c(O)c(N=NC(=O)c3cc(-c4ccc(C)cc4)nc4ccccc34)c2c1` was tested, and the growth was 94.6%.
Work on `Cn1cc(/C=N/Nc2cccc(Cl)n2)c2ccccc21` yielded a growth of 71.7%.
Work on `N#Cc1ccc(-c2nn(-c3ccc(C(=O)O)cc3)cc2CNc2ccc(Cl)cc2)cc1` yielded a growth of 76%.
Compound `O=c1[nH]c2ccccc2cc1CSc1ccc(Nc2nccc(-c3ccc4ccccc4c3)n2)cc1` has a growth of 77%.
For `OCCCNc1oc(-c2ccccc2)nc1[P+](c1ccccc1)(c1ccccc1)c1ccccc1`, the growth was -100% (active).
For `COc1ccc(C(=O)/C=C/c2cc(C(F)(F)F)cc(C(F)(F)F)c2)cc1S(N)(=O)=O`, the growth was -98.4% (active).
With `CS(=O)(=O)Nc1ccc(-c2ccc3c(c2)ncn3-c2ccc(NC(=O)Nc3ccc(Cl)c(C(F)(F)F)c3)cc2)cc1` the growth was -97.7% (active).
`O=c1nc(-c2ccccc2)cc(-c2cc3ccccc3nc2Cl)[nH]1` gave a growth of 62.2%.
Compound `COc1cccc(/C=C2\N=C(C)N(CCc3ccc(S(N)(=O)=O)cc3)C2=O)c1` has a growth of 102%.
For `O=S(=O)(Nc1ncccn1)c1ccc(-n2c(-c3ccccc3)nc(-c3ccccc3)c2-c2ccccc2)cc1`, the growth was 76.1%.
`Cc1ccc(-c2nc(Nc3ccc(S(N)(=O)=O)cc3)c3ccccc3n2)cc1` gave a growth of 74.4%.
In the case of `COc1ccc(C(C)=C(c2ccc(OCCCN(C)C)cc2)c2ccc(OCCCN(C)C)cc2)cc1`, the growth is reported as -98.5% (active).
`COC[C@@H](CC(C)C)N=C1NC(=O)/C(=C/c2ccc3ncsc3c2)N1` was tested, and the growth was -12.1% (active).
Compound `Cc1ccc(-c2nc3ccc(C(=O)N=Nc4c(O)[nH]c5ccc(Cl)cc45)cc3[nH]2)cc1` has a growth of 22.1%.
`COc1cccc(/C=N/NC(=O)c2ccc3nc(-c4ccc(Cl)cc4)[nH]c3c2)c1O` was tested, and the growth was -98% (active).
In the case of `N#Cc1ccc(-c2nn(-c3ccc(C(=O)O)cc3)cc2CNc2ccc(Oc3ccccc3)cc2)cc1`, the growth is reported as 70%.
In the case of `CC(=O)c1ccc(Nc2nc(SCCC(C)C)nc(-c3ccc(F)cc3)c2C#N)cc1`, the growth is reported as 93.8%.
Work on `Cc1cc(C)nc(NS(=O)(=O)c2ccc(N/C(N)=N/c3nccc(-c4ccccc4)n3)cc2)n1` yielded a growth of 46.3%.
With `COc1cccc(-c2ccnc(/N=C(\N)Nc3ccc(S(=O)(=O)Nc4nc(C)cc(C)n4)cc3)n2)c1` the growth was 99.6%.
`CC(=O)C1=C(C)NC(SCC(=O)Nc2ccc(S(=O)(=O)Nc3cc(C)on3)cc2)=NC1c1ccccc1` (stereo not given) gave a growth of 101%.
In the case of `COc1cccc2nc(Nc3ccc(F)c(NC(=O)c4ccc(CN5CCN(C)CC5)c(C(F)(F)F)c4)c3)ccc12`, the growth is reported as -94.9% (active).
With `CNCc1cccc2c1OCCCCCC[C@@](C)(O)CC1(CC1)S(=O)(=O)c1ccc(cc1)-c1cnc(N)c(n1)C(=O)N2` the growth was -100% (active).
`CN(C)c1ccc(/C=C/c2nc3ccccc3c(=O)n2CC(=O)Nc2ccccc2)cc1` was tested, and the growth was 62%.
`O=C1CCC(N2Cc3c(C#CCCCNC(=O)c4ccc(NC(=O)[C@@H]5NC6(CCCCC6)[C@@]6(C(=O)Nc7cc(Cl)ccc76)[C@H]5c5cccc(Cl)c5F)cc4)cccc3C2=O)C(=O)N1` (stereo not given in full) was tested, and the growth was 5.4% (active).
With `O=C(N/N=C/c1ccc(-c2cccc([N+](=O)[O-])c2)o1)c1[nH]c2ccc(Br)cc2c1-c1ccccc1` the growth was -20.7% (active).
With `O=C(c1ccc(Cl)cc1)C1[C@H](c2ccccc2Br)[C@@H](c2ccccc2)NC12C(=O)Nc1ccc(Br)cc12` (stereo not given in full) the growth was 14.4%.
For `O=C(c1ccc(Cl)cc1)C1[C@H](c2ccccc2Br)[C@@H](c2ccccc2)NC12C(=O)Nc1ccccc12` (stereo not given in full), the growth was -15.9% (active).
With `O=C(Nc1cc(Cl)cc(Cl)c1)Nc1cc(Cl)cc(Cl)c1` the growth was -100% (active).
`CC(C)C1=C[C@@]23CC[C@@H]4[C@](C)(CCC[C@]4(C)C(=O)NCc4ccccc4)[C@H]2C[C@@H]1[C@H]1C(=O)CCC(=O)[C@H]13` showed a growth of 69.3%.
In the case of `COc1ccc(Nc2nc(N)n(Cc3cccc(Br)c3)n2)cc1`, the growth is reported as -93.3% (active).
`O=S(=O)(Nc1ncccn1)c1ccc(-n2c(-c3ccc(Br)cc3)nc(-c3ccccc3)c2-c2ccccc2)cc1` was tested, and the growth was 25.3%.
Work on `Clc1cccc(N/N=C/c2c[nH]c3ccccc23)n1` yielded a growth of 41.7%.
With `COc1ccc2c(c1)N=C(C(=O)O)/C2=C/c1sc(Nc2ccc(O)cc2)nc1O` the growth was 83%.
`CCCCCc1ccc(S(=O)(=O)N(C(C)=O)c2cc(-c3csc(N(C)C(C)=O)n3)ccc2N2CCN(C)CC2)cc1` was tested, and the growth was -16% (active).
